Results filed as inconclusive are left out. Active and inactive are the calls of the source. How the source made its calls, unless noted: active means hit-call score of the fitted dose curve at least 0.9, where 1 is the maximum; inactive means score below 0.9.
Legend:
[1] = ATG_TCF_b_cat_CIS: Attagene CIS-FACTORIAL HepG2 Assay for human T-Cell-Factor with beta-catenin (TCF/b-cat) (AID 2282965); conditions: HepG2 TCF/beta-catenin cis-reporter transcription, actives raise or lower the signal
Outline: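 Using capillary electrophoresis as the read-out, labelled reporter cDNA fragments from transiently transfected HepG2 were sized and quantified. Exposure lasted 24 hours; activity in either direction was referenced to DMSO.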

[2] = ATG_TAL_CIS: Attagene CIS-FACTORIAL HepG2 Assay for human TAL Basal Promoter (AID 2282966); conditions: HepG2 Attagene cis-factorial TAL promoter reporter; actives raise or lower the signal;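 further: background control endpoint measuring basal TAL promoter reporter mRNA not a specific factor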
Outline: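 Fluorescence of labelled reporter cDNA fragments, resolved by capillary electrophoresis, gave the readout. Human HepG2 liver cells carried transiently transfected cis-element reporter units and were treated for 24 hours; activity was fitted bidirectionally against DMSO.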

[3] = ATG_TGFb_CIS: Attagene CIS-FACTORIAL HepG2 Assay for human Transforming Growth Factor (TGF) (AID 2282967); conditions: HepG2 Attagene CIS TGFb reporter, mRNA transcription; actives raise or lower the signal
Outline: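 HepG2 cells transiently transfected with cis-promoter-driven multiple reporter units measure endogenous TF activity; reporter mRNA quantified at 24 h by RT-PCR, FAM labeling, HpaI digestion and capillary electrophoresis. Bidirectional fit vs DMSO.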

[4] = ATG_VDRE_CIS: Attagene CIS-FACTORIAL HepG2 Assay for human Vitamin D Receptor Element (VDRE) (AID 2282968); conditions: HepG2 VDRE cis-reporter transcription, actives raise or lower the signal
Outline: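 HepG2 cells transiently transfected with cis-element reporter units, dosed 24 h; reporter mRNA measured by RT-PCR, 6-FAM labeling, HpaI digestion and capillary electrophoresis. Activity fitted bidirectionally against DMSO baseline.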

[5] = target: Estrogen receptor (Homo sapiens) (UniProt P03372); experiment: ATG_ERa_TRANS: Attagene TRANS-FACTORIAL HepG2 Assay for human Estrogen Receptor alpha (ERa) (AID 2282970; active means hit-call score of the fitted dose curve at least 0.9, where 1 is the maximum); conditions: HepG2 Attagene TRANS ERa GAL4 reporter, mRNA
Estrogen receptor (Homo sapiens), sequence (P03372 whole entry, looked up, the tested form may be a part): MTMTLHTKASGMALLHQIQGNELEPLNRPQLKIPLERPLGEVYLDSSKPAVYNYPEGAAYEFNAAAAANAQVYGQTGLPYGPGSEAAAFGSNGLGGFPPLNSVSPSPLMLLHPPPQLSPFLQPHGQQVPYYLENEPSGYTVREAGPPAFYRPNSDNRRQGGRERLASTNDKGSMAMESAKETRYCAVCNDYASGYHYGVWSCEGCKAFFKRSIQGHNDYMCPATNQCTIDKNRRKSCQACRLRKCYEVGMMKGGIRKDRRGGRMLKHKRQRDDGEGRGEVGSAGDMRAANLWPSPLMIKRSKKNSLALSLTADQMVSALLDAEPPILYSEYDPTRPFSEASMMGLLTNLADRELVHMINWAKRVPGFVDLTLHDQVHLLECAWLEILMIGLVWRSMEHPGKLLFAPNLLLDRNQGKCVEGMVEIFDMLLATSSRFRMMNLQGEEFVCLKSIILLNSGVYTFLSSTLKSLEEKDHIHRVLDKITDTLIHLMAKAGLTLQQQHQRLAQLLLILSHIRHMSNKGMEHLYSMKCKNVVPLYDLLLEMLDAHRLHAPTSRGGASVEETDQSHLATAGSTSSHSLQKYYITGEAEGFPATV
Outline: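 Human liver HepG2, transient transfection of multiple GAL4-UAS reporter units; TRANS format (exogenous NR-Gal4 chimera). 24 h dosing. Readout: reporter mRNA, RT-PCR, 6-FAM primer extension, HpaI digest, capillary electrophoresis. Positive direction vs DMSO.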

[6] = target: X-box-binding protein 1 (Homo sapiens) (UniProt P17861); experiment: ATG_Xbp1_CIS: Attagene CIS-FACTORIAL HepG2 Assay for human X-box Binding Protein 1 (XBP1) (AID 2282972); conditions: HepG2 XBP1 cis-element reporter, Attagene multiplex; actives raise or lower the signal
X-box-binding protein 1 (Homo sapiens), sequence (P17861 whole entry, looked up): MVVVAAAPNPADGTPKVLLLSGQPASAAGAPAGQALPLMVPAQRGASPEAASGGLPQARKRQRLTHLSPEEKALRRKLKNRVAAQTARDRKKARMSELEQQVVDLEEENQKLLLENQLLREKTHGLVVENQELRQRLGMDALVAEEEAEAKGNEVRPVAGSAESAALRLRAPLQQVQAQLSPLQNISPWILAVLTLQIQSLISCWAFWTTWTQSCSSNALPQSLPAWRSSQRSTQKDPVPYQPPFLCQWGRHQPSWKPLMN
Outline: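 HepG2 cells transiently transfected with cis-regulated multiple reporter transcription units; endogenous transcription factor activity measured 24 hours after chemical dosing. Reporter mRNA quantified by RT-PCR, 6-FAM primer extension, HpaI digestion and capillary electrophoresis; bidirectional fitting versus DMSO.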

[7] = ATG_GAL4_TRANS: Attagene TRANS-FACTORIAL HepG2 Assay for GAL4 (Internal Marker) (AID 2282976; active means hit-call score of the fitted dose curve at least 0.9, where 1 is the maximum); conditions: HepG2 Attagene TRANS GAL4 internal marker reporter
Outline: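 First, HepG2 cells were transfected with reporter units under GAL4-UAS control. Next, they were treated with chemical for 24 h. Finally, RNA was reverse-transcribed, PCR-amplified, FAM-labelled and resolved by capillary electrophoresis, with induction scored against DMSO.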

[8] = target: Oxysterols receptor LXR-alpha (Homo sapiens) (UniProt Q13133); experiment: ATG_LXRa_TRANS: Attagene TRANS-FACTORIAL HepG2 Assay for human Liver X Receptor alpha (LXRa) (AID 2282980; active means hit-call score of the fitted dose curve at least 0.9, where 1 is the maximum); conditions: HepG2 Attagene TRANS reporter, LXRa transactivation
Oxysterols receptor LXR-alpha (Homo sapiens), sequence (Q13133 whole entry, looked up, the tested form may be a part): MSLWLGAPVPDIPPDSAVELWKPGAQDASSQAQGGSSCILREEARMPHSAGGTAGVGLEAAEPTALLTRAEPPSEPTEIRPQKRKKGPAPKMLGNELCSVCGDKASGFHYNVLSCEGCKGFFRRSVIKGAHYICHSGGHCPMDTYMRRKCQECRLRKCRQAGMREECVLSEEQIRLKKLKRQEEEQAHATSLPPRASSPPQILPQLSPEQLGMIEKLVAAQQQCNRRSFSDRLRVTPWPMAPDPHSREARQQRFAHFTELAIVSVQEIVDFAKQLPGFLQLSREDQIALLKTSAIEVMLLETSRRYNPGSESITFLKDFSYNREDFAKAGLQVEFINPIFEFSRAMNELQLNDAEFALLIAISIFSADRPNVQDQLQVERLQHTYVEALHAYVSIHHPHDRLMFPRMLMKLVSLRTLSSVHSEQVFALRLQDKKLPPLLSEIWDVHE
Outline: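 Transfect HepG2 with GAL4-UAS multiplex reporter constructs (TRANS format, chimeric receptor-GAL4); treat 24 h; extract RNA, reverse-transcribe, PCR-amplify, FAM-label, HpaI-digest; resolve fragments by capillary electrophoresis. Upward response vs DMSO.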

[9] = target: Oxysterols receptor LXR-beta (Homo sapiens) (UniProt P55055); experiment: ATG_LXRb_TRANS: Attagene TRANS-FACTORIAL HepG2 Assay for human Liver X Receptor beta (LXRb) (AID 2282981; active means hit-call score of the fitted dose curve at least 0.9, where 1 is the maximum); conditions: HepG2 Attagene TRANS GAL4-LXRb reporter, mRNA
Oxysterols receptor LXR-beta (Homo sapiens), sequence (P55055 whole entry, looked up, the tested form may be a part): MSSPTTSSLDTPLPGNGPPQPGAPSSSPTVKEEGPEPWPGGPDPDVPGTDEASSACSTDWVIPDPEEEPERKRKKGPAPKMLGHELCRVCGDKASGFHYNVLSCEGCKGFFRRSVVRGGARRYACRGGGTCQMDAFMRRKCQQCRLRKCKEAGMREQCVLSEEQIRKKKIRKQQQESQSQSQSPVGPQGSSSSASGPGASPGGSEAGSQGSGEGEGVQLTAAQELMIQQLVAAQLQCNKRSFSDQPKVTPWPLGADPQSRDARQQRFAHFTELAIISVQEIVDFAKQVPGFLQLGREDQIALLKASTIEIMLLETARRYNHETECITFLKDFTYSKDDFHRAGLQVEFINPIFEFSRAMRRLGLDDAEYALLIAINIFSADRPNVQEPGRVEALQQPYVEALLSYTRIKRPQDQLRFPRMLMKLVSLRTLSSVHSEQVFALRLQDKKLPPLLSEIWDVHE
Outline: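 HepG2 cells transiently transfected with multiple reporter transcription units carrying chimeric NR-Gal4 proteins acting on GAL4-UAS reporters; compound exposure 24 h. Reporter mRNA quantified by RT-PCR, 6-FAM labelling, HpaI digestion and capillary electrophoresis; gain of signal versus DMSO.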

[10] = target: Hepatocyte nuclear factor 4-alpha (Homo sapiens) (UniProt P41235); experiment: ATG_HNF4a_TRANS: Attagene TRANS-FACTORIAL HepG2 Assay for human Hepatocyte Nuclear Factor 4 alpha (HNF4a) (AID 2282982; active means hit-call score of the fitted dose curve at least 0.9, where 1 is the maximum); conditions: HepG2 HNF4a transactivation reporter, mRNA readout
Hepatocyte nuclear factor 4-alpha (Homo sapiens), sequence (P41235 whole entry, looked up, the tested form may be a part): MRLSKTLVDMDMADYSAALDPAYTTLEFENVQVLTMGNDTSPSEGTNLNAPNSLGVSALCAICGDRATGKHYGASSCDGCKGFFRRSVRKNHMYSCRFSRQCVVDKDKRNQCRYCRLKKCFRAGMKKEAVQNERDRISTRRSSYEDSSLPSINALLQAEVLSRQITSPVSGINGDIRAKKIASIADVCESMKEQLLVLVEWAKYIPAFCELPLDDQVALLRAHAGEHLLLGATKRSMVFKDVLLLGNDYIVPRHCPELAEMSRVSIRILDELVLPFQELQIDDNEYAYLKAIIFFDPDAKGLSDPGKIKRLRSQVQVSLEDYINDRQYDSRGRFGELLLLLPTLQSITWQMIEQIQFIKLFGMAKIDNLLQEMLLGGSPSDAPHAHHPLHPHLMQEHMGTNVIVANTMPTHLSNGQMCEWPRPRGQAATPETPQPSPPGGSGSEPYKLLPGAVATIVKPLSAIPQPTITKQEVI
Outline: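 HepG2 cells transiently transfected with multiplexed GAL4-UAS reporter units responsive to chimeric NR-GAL4 proteins; compound exposure 24 h. Reporter mRNA quantified by RT-PCR, 6-FAM labelling, HpaI digestion and capillary electrophoresis; gain of signal versus DMSO baseline.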

[11] = ATG_M_06_TRANS: Attagene TRANS-FACTORIAL HepG2 Assay for M06 Transcription Factor (Internal Marker) (AID 2282983; active means hit-call score of the fitted dose curve at least 0.9, where 1 is the maximum;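 on AC50: potency for rise in reporter mRNA above DMSO baseline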;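 on outcome: reporter transcript level by RT-PCR then capillary electrophoresis fluorescence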); conditions: HepG2 Attagene TRANS M06 internal marker reporter
Outline: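 Transfect HepG2 with MRTUs → dose compounds 24 h → isolate RNA, oligo(dT) RT → PCR with reporter primers → 6-FAM primer extension → HpaI digest → CE fragment analysis. Positive direction vs DMSO.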

[12] = ATG_M_32_TRANS: Attagene TRANS-FACTORIAL HepG2 Assay for M32 Transcription Factor (Internal Marker) (AID 2282984; active means hit-call score of the fitted dose curve at least 0.9, where 1 is the maximum;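 further: transcript level of a background control reporter unit measured by RT-PCR and capillary electrophoresis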); conditions: HepG2 Attagene TRANS M32 internal marker reporter
Outline: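 HepG2 cells transiently transfected with multiple GAL4-UAS reporter transcription units, dosed for 24 hours; reporter mRNA quantified by RT-PCR, 6-FAM primer extension, HpaI digestion and capillary electrophoresis. Gain-of-signal fitted versus DMSO baseline; internal background-control marker.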

[13] = target: Transcriptional activator Myb (Homo sapiens) (UniProt P10242); experiment: ATG_Myb_CIS: Attagene CIS-FACTORIAL HepG2 Assay for human Myeloblastosis (Myb) Proto-Oncogene Transcription Factor (AID 2282986); conditions: HepG2 Attagene CIS-FACTORIAL Myb reporter transcription; actives raise or lower the signal
Transcriptional activator Myb (Homo sapiens), sequence (P10242 whole entry, looked up): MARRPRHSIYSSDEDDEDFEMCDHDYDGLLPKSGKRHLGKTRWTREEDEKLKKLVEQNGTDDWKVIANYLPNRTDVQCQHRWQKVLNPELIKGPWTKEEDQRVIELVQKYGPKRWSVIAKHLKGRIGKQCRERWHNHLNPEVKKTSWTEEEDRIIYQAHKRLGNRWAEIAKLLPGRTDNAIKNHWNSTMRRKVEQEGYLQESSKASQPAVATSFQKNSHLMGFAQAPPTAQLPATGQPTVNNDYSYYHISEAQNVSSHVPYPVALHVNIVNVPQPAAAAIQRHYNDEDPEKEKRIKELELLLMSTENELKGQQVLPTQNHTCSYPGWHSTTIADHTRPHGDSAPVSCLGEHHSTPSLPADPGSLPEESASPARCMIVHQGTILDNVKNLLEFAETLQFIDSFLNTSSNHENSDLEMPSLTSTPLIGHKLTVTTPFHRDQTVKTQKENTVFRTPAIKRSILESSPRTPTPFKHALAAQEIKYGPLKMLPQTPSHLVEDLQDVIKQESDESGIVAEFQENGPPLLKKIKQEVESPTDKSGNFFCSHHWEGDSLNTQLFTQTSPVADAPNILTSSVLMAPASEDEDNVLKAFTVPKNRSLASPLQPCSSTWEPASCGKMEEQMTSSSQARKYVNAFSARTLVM
Outline: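 HepG2 cells were transiently transfected with cis-regulated multiple reporter transcription units reflecting endogenous Myb activity, then exposed to compound for 24 hours. Reporter mRNA was measured by RT-PCR with capillary electrophoresis; bidirectional fitting versus DMSO baseline.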

[14] = target: Nuclear respiratory factor 1 (Homo sapiens) (UniProt Q16656); experiment: ATG_NRF1_CIS: Attagene CIS-FACTORIAL HepG2 Assay for human Nuclear Respiratory Factor 1 (NRF1) Orphan Gene (AID 2282987); conditions: HepG2 NRF1 cis-element reporter, Attagene multiplex; actives raise or lower the signal
Nuclear respiratory factor 1 (Homo sapiens), sequence (Q16656 whole entry, looked up): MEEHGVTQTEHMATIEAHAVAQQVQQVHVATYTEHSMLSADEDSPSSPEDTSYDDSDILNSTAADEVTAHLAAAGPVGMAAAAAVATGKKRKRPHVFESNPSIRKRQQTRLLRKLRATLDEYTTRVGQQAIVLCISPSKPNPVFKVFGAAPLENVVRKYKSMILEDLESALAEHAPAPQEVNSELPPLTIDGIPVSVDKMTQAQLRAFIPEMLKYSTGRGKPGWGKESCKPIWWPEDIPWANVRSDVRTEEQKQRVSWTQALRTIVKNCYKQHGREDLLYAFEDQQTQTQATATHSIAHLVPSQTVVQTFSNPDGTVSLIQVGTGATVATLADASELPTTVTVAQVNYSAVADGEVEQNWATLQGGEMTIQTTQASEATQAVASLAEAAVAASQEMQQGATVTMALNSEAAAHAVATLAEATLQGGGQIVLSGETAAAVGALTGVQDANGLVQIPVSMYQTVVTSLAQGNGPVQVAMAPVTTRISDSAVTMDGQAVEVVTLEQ
Outline: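 HepG2 cells transiently transfected with multiple reporter transcription units under cis-regulatory promoter control, so endogenous transcription-factor activity is read. After 24 h compound exposure, reporter mRNA quantified by RT-PCR, fluorescent labelling, HpaI digestion and capillary electrophoresis; bidirectional fitting versus DMSO.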

[15] = ATG_NFI_CIS: Attagene CIS-FACTORIAL HepG2 Assay for human Nuclear Factor I (NFI) (AID 2282989); conditions: HepG2 cis-regulatory reporter, NFI response element transcription; actives raise or lower the signal
Outline: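 Endogenous TF activity in HepG2 cells transiently transfected with cis-element-driven multiplexed reporter units, read 24 h after dosing. Reporter mRNA quantified by RT-PCR, 6-FAM labelling, HpaI digestion and capillary electrophoresis; bidirectional fit versus DMSO.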

[16] = target: Glucocorticoid receptor (Homo sapiens) (UniProt P04150); experiment: ATG_GR_TRANS: Attagene TRANS-FACTORIAL HepG2 Assay for human Glucocorticoid Receptor (GR) (AID 2282978; active means hit-call score of the fitted dose curve at least 0.9, where 1 is the maximum;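 further: activators score as hits since higher reporter transcript over DMSO is fitted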); conditions: HepG2 Attagene TRANS GR reporter, mRNA transcription
Outline: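 HepG2 cells transiently transfected with multiplexed reporter units in which chimeric NR-GAL4 proteins drive GAL4-UAS reporters; 24 h compound exposure. Reporter mRNA measured by RT-PCR, 6-FAM labelling, HpaI digestion and capillary electrophoresis; gain-of-signal fitted versus DMSO.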

[17] = target: Bile acid receptor (Homo sapiens) (UniProt Q96RI1); experiment: ATG_FXR_TRANS: Attagene TRANS-FACTORIAL HepG2 Assay for Farnesoid X Receptor (FXR) (AID 2282979; active means hit-call score of the fitted dose curve at least 0.9, where 1 is the maximum;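 further: hits raise reporter mRNA above DMSO so AC50 marks FXR activation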); conditions: HepG2 Attagene TRANS FXR-GAL4 reporter transcription
Bile acid receptor (Homo sapiens), sequence (Q96RI1 whole entry, looked up, the tested form may be a part): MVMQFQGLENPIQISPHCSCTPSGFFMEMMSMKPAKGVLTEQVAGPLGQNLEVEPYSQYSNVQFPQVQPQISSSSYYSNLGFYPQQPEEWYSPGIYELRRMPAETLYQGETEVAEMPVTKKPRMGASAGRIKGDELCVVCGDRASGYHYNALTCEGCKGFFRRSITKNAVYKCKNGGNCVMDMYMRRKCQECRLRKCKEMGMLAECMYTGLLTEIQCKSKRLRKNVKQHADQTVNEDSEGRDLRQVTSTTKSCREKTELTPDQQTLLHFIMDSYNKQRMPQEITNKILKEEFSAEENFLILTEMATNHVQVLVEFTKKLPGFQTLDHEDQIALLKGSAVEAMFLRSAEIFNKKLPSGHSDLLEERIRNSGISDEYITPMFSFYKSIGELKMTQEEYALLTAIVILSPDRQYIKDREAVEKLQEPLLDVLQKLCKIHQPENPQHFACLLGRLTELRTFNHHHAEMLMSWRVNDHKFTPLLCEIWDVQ
Outline: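 Transient transfection of HepG2 with multiplexed GAL4-UAS reporter units; exogenous FXR-GAL4 chimera. Dose 24 h → TriZol RNA → oligo(dT) RT → PCR, 6-FAM primer extension, HpaI cut → CE. Gain vs DMSO.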

[18] = target: Steroid hormone receptor ERR1 (Homo sapiens) (UniProt P11474); experiment: ATG_ERRa_TRANS: Attagene TRANS-FACTORIAL HepG2 Assay for human Estrogen-Related Receptor alpha (ERRa) (AID 2282971; active means hit-call score of the fitted dose curve at least 0.9, where 1 is the maximum); conditions: HepG2 Attagene TRANS reporter, ERRa transactivation
Steroid hormone receptor ERR1 (Homo sapiens), sequence (P11474 whole entry, looked up, the tested form may be a part): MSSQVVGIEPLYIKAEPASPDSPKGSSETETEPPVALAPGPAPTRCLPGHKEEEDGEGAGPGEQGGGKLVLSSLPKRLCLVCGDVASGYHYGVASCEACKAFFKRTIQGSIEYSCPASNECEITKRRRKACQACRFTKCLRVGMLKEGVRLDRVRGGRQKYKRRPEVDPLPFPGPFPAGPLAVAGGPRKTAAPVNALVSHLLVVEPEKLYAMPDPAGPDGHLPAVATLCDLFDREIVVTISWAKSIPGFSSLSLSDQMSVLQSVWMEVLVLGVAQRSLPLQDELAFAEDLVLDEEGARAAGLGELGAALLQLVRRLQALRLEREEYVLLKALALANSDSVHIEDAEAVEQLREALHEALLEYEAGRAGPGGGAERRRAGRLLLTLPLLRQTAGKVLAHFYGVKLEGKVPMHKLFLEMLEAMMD
Outline: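 Reporter transcript induction was quantified by RT-PCR and capillary electrophoresis of FAM-labelled, HpaI-cut products after 24 h treatment of HepG2 cells carrying transiently transfected GAL4-UAS reporter units and an exogenous ERRa-Gal4 fusion; activity scored as increase over DMSO.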

[19] = target: Nuclear receptor subfamily 4 group A member 2 (Homo sapiens) (UniProt P43354); experiment: ATG_NURR1_TRANS: Attagene TRANS-FACTORIAL HepG2 Assay for human Nuclear Receptor Related Protein 1 (NURR1) (AID 2282985; active means hit-call score of the fitted dose curve at least 0.9, where 1 is the maximum); conditions: HepG2 Attagene TRANS reporter, mRNA readout
Nuclear receptor subfamily 4 group A member 2 (Homo sapiens), sequence (P43354 whole entry, looked up, the tested form may be a part): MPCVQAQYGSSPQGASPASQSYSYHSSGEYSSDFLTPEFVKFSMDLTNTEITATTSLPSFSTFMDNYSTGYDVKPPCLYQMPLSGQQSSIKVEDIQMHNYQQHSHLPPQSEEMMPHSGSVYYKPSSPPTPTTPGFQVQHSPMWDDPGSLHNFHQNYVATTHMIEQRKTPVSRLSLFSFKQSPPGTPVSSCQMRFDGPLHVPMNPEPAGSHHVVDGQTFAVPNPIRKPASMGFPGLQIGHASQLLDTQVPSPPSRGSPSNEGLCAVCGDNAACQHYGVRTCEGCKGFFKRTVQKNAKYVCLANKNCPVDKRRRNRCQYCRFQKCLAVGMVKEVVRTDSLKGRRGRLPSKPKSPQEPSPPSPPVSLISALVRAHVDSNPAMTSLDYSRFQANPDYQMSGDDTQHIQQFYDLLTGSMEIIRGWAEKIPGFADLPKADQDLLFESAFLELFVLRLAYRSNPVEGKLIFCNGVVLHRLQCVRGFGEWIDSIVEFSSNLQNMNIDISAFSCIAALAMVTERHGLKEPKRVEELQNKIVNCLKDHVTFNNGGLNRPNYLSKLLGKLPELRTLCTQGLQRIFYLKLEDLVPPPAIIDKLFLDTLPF
Outline: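 HepG2 cells transiently transfected with GAL4-UAS reporter units and chimeric NR-Gal4 constructs; chemical exposure 24 h. Reporter mRNA quantified by RT-PCR, fluorescent labelling and capillary electrophoresis; gain of signal fitted relative to DMSO baseline.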

Question: Which outcome [1] does the source give for `OC1CCCCC1` here?
Answer: inactive

Question: What about the outcome [2] of the same molecule?
Answer: inactive

Question: And the outcome [3]?
Answer: inactive

Question: And the outcome [4]?
Answer: inactive

Question: And the outcome [5]?
Answer: inactive

Question: What about the outcome [6] of the same molecule?
Answer: inactive

Question: What about the outcome [7] of the same molecule?
Answer: inactive

Question: And the outcome [8]?
Answer: inactive

Question: And the outcome [10]?
Answer: inactive

Question: What about the outcome [11] of the same molecule?
Answer: inactive

Question: What about the outcome [12] of the same molecule?
Answer: inactive

Question: And the outcome [13]?
Answer: inactive

Question: And the outcome [14]?
Answer: inactive

Question: What about the outcome [15] of the same molecule?
Answer: inactive

Question: What does the source list for `CC(=O)NC1(c2cccc(F)c2)CCN(CC[C@@]2(c3ccc(Cl)c(Cl)c3)CN(c3ccccc3)C(=O)CO2)CC1`?
Answer: AC50 [1]: 8.64 µM (active); outcome [2]: inactive; outcome [3]: inactive; AC50 [4]: 39.8 µM (active); AC50 [6]: 25.7 µM (active); outcome [7]: inactive; AC50 [16]: 62 µM (active); outcome [17]: inactive; outcome [8]: inactive; outcome [9]: inactive; outcome [10]: inactive; AC50 [11]: 52 µM (active); outcome [13]: inactive; AC50 [14]: 57.5 µM (active); AC50 [15]: 41.7 µM (active)

Question: With `COCC(C)O` (centres undefined) as the molecule, how does the outcome [2] read?
Answer: inactive

Question: What about the outcome [3] of the same molecule?
Answer: inactive

Question: And the outcome [4]?
Answer: inactive

Question: And the outcome [5]?
Answer: inactive

Question: And the outcome [18]?
Answer: inactive

Question: And the outcome [6]?
Answer: inactive

Question: And the outcome [16]?
Answer: inactive

Question: And the outcome [8]?
Answer: inactive

Question: And the outcome [9]?
Answer: inactive

Question: What about the outcome [11] of the same molecule?
Answer: inactive

Question: What about the outcome [12] of the same molecule?
Answer: inactive

Question: And the outcome [13]?
Answer: inactive

Question: And the outcome [14]?
Answer: inactive

Question: What about the outcome [15] of the same molecule?
Answer: inactive

Question: For `CCCCCCCCOC(=O)CCCCCCCCC(=O)OCCCCCCCC`, which outcome [2] is on record?
Answer: inactive

Question: What about the outcome [3] of the same molecule?
Answer: inactive

Question: What about the outcome [4] of the same molecule?
Answer: inactive

Question: What about the outcome [5] of the same molecule?
Answer: inactive

Question: What about the outcome [18] of the same molecule?
Answer: inactive

Question: What about the outcome [6] of the same molecule?
Answer: inactive

Question: And the outcome [7]?
Answer: inactive

Question: What about the outcome [17] of the same molecule?
Answer: inactive

Question: And the outcome [13]?
Answer: inactive

Question: What about the outcome [14] of the same molecule?
Answer: inactive

Question: What about the outcome [15] of the same molecule?
Answer: inactive

Question: With `O=C(/C=C/c1ccc(O)cc1)CC(=O)/C=C/c1ccc(O)cc1` as the molecule, how does the outcome [2] read?
Answer: inactive

Question: What about the outcome [3] of the same molecule?
Answer: inactive

Question: And the AC50 [4]?
Answer: 5.76 µM (active)

Question: What about the outcome [5] of the same molecule?
Answer: inactive

Question: What about the outcome [18] of the same molecule?
Answer: inactive

Question: What about the outcome [6] of the same molecule?
Answer: inactive

Question: And the outcome [17]?
Answer: inactive

Question: What about the outcome [8] of the same molecule?
Answer: inactive

Question: What about the outcome [10] of the same molecule?
Answer: inactive

Question: What about the outcome [11] of the same molecule?
Answer: inactive

Question: What about the outcome [19] of the same molecule?
Answer: inactive

Question: What about the outcome [13] of the same molecule?
Answer: inactive

Question: And the outcome [14]?
Answer: inactive

Question: What about the outcome [15] of the same molecule?
Answer: inactive

— PubChem BioAssay (EPA / NIEHS)
